Screening data from PubChem.
Sampled rows, rich in hits. Any-hit rate of the full collection: about 2.8%.
Wnt act: Wnt/beta-catenin pathway activation; Wnt/beta-catenin reporter cell assay, activator, plate reader; activation, % at 9.35 µM; 1.2% of 300,000 active; in the data active means activation above about 30%, passing the limit was not always enough; inconclusive means no clear call, values can overlap the other calls;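 further: 0% = neutral control wells and 100% = positive control wells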
MITF act: increases MITF-driven TRPM1 promoter luciferase signal; AID 588334; SK-MEL-5 TRPM1-promoter luciferase, 24 h; % of positive control, neutral wells = 0; 0.75% of 300,000 active; activation, % at 12.5 µM;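 active means mean activation of at least 80% with every replicate also reaching 80%; inconclusive means mean reaches 80% but some replicate falls short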;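 further: 0% = neutral control wells and 100% = parthenolide positive control wells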
FXN GAA850 act: activators of GAA850 frataxin (FXN) promoter | 0.56% of 360,000 active | HEK293 lucGAA850 FXN promoter luciferase reporter, 24 h; percent of 10 µM SAHA response | activation, % at 6 µM;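 active means activation above the average of all compounds screened plus 3 SD, cutoff fixed separately per campaign, cut at about 7.5% in these data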;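 further: 0% = DMSO wells and 100% = 10 µM SAHA wells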
esBAF inh: SWI/SNF esBAF complex inhibition. mouse ES cells, Bmi1-luciferase knock-in reporter, 24 h; 100% = twice the neutral-well signal. reporter increase, % at 12.5 µM. 2% of 350,000 active. AID 602393; in the data active means activation above about 40%; inconclusive means no clear call, values can overlap the other calls;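 further: 0% = median of the plate's neutral control wells and 100% = double that signal; a rise in the Bmi1 reporter signal indicates esBAF inhibition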
esBAF Ring1 qPCR: de-represses Ring1 in mouse ESCs, confirming esBAF inhibition | shares compounds with esBAF inh | mouse ESC E14, Ring1 mRNA RT-qPCR fold change | fold change at 33 µM | 550 tested, under 10 active | AID 743176;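 active means Ring1 gene expression raised more than 2-fold over untreated cells in both replicates at either tested dose; inconclusive means only one replicate above 2-fold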;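 further: Ring1 transcript normalised to actin housekeeping signal by TaqMan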
esBAF Fgf4 qPCR: esBAF inhibition confirmed by Fgf4 repression; AID 743177; Fgf4 expression fold change at 33 µM; mouse ESC E14, Fgf4 mRNA qPCR fold change; hits give low values; 4% of 550 active; shares compounds with esBAF inh;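 active means Fgf4 expression under 0.8 fold of control in both repeat measurements at one or both tested doses; inconclusive means under 0.8 fold in just a single repeat measurement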;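 further: Fgf4 transcript normalised to actin in duplex TaqMan qPCR; cells exposed to compound for 24 h before lysis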
esBAF Bmi1 qPCR: esBAF inhibition confirmed by Bmi1 de-repression; AID 743180; mouse ESE14 ES cells, Bmi1 mRNA qPCR fold; hits give high values; 550 tested, under 10 active; fold change at 33 µM; shares compounds with esBAF inh;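 active means Bmi1 expression fold change above 6 at either tested concentration, seen in replicate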;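 further: higher fold means more Bmi1 de-repression and stronger esBAF inhibition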
A549 tox SP: A549 cell cytotoxicity | 550 tested, under 10 active | shares compounds with esBAF inh | cell viability change % (negative = cytotoxic), % at 25 µM, hits read low | AID 743188 | plate reader; call rule not given here
HepG2 cytotox SP: HepG2 cell cytotoxicity at single point | shares compounds with esBAF inh | plate reader; hits give low values | activity change, negative = inhibition, % at 25 µM | 4% of 550 active; in the data active means activity change below about -50%
HEK293 tox SP: kills or reduces viability of HEK293 cells | activity change, negative = inhibition, % at 25 µM, hits read low | shares compounds with esBAF inh | HEK293 cytotoxicity, plate reader | 3% of 550 active; in the data active means activity change below about -38%, passing the limit was not always enough
An asterisk follows results filed as active.

Results for CCCC(=O)Nc1ccc2c(c1)C(=O)N(C)[C@H]1CC[C@@H](CC(=O)NCC3CCCCC3)O[C@H]1CO2 ?
esBAF inh: 6.6

What do the screens show for `CC(C)c1ccc(CNc2ncc(Br)cn2)cc1`?
Wnt act: 20.9; MITF act: 95.6*; FXN GAA850 act: 5.2; esBAF inh: 72.9*; esBAF Ring1 qPCR: 0.882; esBAF Fgf4 qPCR: 0.993; esBAF Bmi1 qPCR: 1.45; A549 tox SP: -12.0; HepG2 cytotox SP: -63.0*; HEK293 tox SP: -17.6

How did CO[C@@H]1CN(C)C(=O)c2cc(NC(=O)C3CCC3)ccc2OC[C@@H](C)N(C(=O)NC(C)C)C[C@@H]1C do in these assays?
esBAF inh: 0.8

How did CCCNC(=O)N1C[C@@H](C)[C@@H](OC)CN(C)C(=O)c2ccc(NC(=O)CCC)cc2OC[C@@H]1C do in these assays?
esBAF inh: -1.2

Results for O=C(CNCc1ccc(Cl)cc1)Nc1ccc2c(c1)OCCO2 ?
Wnt act: 7.6; MITF act: 2.0; FXN GAA850 act: 1.7

How did CCOc1cc2c(C#N)c(N3CCNCC3)nc(N)c2c(N)n1 do in these assays?
MITF act: -2.8; FXN GAA850 act: 2.8

What do the screens show for `O=C(O)c1ccc2noc(-c3ccccc3)c2c1`?
MITF act: 52.6; FXN GAA850 act: 5.1; esBAF inh: 81.5*; esBAF Ring1 qPCR: 1.06; esBAF Fgf4 qPCR: inconclusive; esBAF Bmi1 qPCR: 1.51; A549 tox SP: 3.0; HepG2 cytotox SP: 9.3; HEK293 tox SP: 2.0

Results for CC1CCN(C(=O)CCc2nnc(-c3ccccc3)o2)CC1 ?
Wnt act: inconclusive; MITF act: 23.8; FXN GAA850 act: 4.6; esBAF inh: 74.1*; esBAF Ring1 qPCR: 0.944; esBAF Fgf4 qPCR: 0.94; esBAF Bmi1 qPCR: 1.34; A549 tox SP: -2.6; HepG2 cytotox SP: -10.0; HEK293 tox SP: -5.8

How did CO[C@H]1CN(C)C(=O)c2cc(NC(=O)C3CC3)ccc2OC[C@@H](C)N(CCC(F)(F)F)C[C@H]1C do in these assays?
esBAF inh: 3.3

What do the screens show for `COc1ccc(-c2ccc3oc(-c4ccsc4)cc(=O)c3c2)cn1`?
Wnt act: 47.9*; MITF act: 137.8*; FXN GAA850 act: 1.5; esBAF inh: 68.2*; esBAF Ring1 qPCR: 1.36; esBAF Fgf4 qPCR: 0.939; esBAF Bmi1 qPCR: 1.47; A549 tox SP: -0.7; HepG2 cytotox SP: -21.8; HEK293 tox SP: -2.5

How did COc1cc(-c2nnc3sc(C4CCCCC4)nn23)cc(OC)c1OC do in these assays?
FXN GAA850 act: 7.2; esBAF inh: -16.8

What do the screens show for `CCOc1ccc(C(=O)Nc2ncn[nH]2)cc1`?
Wnt act: -0.9; FXN GAA850 act: 2.1; esBAF inh: 2.7

Results for COc1ccc(C)cc1NC(=O)Nc1ccc2c(c1)CCC2 ?
Wnt act: -3.5; MITF act: 4.6; FXN GAA850 act: -0.2

What do the screens show for `Cc1ccc(Nc2ncnc3sc(C)c(C)c23)cc1`?
MITF act: 41.0; FXN GAA850 act: 0.6; esBAF inh: 59.5*; esBAF Ring1 qPCR: 1.16; esBAF Fgf4 qPCR: 0.917; esBAF Bmi1 qPCR: 1.38; A549 tox SP: -2.2; HepG2 cytotox SP: -11.5; HEK293 tox SP: -2.7

Results for Cc1ccc(N=Nc2cc(C)ccc2O)c(C)c1 ?
Wnt act: 17.0; MITF act: 52.1; FXN GAA850 act: 3.2; esBAF inh: 86.6*; esBAF Ring1 qPCR: 1.05; esBAF Fgf4 qPCR: inconclusive; esBAF Bmi1 qPCR: 1.66; A549 tox SP: -8.2; HepG2 cytotox SP: -50.3*; HEK293 tox SP: -14.2

How did CCN(CC)c1ccc(NC(=O)c2cncc(Br)c2)cc1 do in these assays?
MITF act: 58.3; FXN GAA850 act: 0.4

Results for O=C(NCCO)c1cccc(-c2cnc3c(Nc4cccc(OC(F)(F)C(F)F)c4)nccn23)c1 ?
Wnt act: 0.5; FXN GAA850 act: 3.1; esBAF inh: 71.4*; esBAF Ring1 qPCR: 1.16; esBAF Fgf4 qPCR: inconclusive; esBAF Bmi1 qPCR: 2.35; A549 tox SP: 10.0; HepG2 cytotox SP: -19.8; HEK293 tox SP: -2.3

What do the screens show for `Cc1ccc(S(=O)(=O)N(C)C[C@@H]2Oc3ncc(-c4ccncc4)cc3C(=O)N([C@@H](C)CO)C[C@H]2C)cc1`?
esBAF inh: 1.2

How did c1ccc(Nc2cccc(Nc3ccccc3)n2)cc1 do in these assays?
MITF act: 49.8; FXN GAA850 act: 3.0; esBAF inh: 59.1*; esBAF Ring1 qPCR: 0.972; esBAF Fgf4 qPCR: inconclusive; esBAF Bmi1 qPCR: 1.65; A549 tox SP: -4.9; HepG2 cytotox SP: -27.0; HEK293 tox SP: -9.0

What do the screens show for `Cc1cc(C)cc(N(CC(=O)Nc2ccc(-c3nc4ccc(C)cc4s3)cc2)S(C)(=O)=O)c1`?
Wnt act: 38.5*; MITF act: 57.9; FXN GAA850 act: 5.1; esBAF inh: 46.9*; esBAF Ring1 qPCR: 1.02; esBAF Fgf4 qPCR: 0.918; esBAF Bmi1 qPCR: 1.45; A549 tox SP: -7.6; HepG2 cytotox SP: -44.8; HEK293 tox SP: -8.6

What do the screens show for `O=C(NCC1CC1)[C@H]1[C@H](CO)[C@H]2Cn3c(cccc3=O)[C@@H]1N2C(=O)c1ccc(F)cc1`?
esBAF inh: -0.7

How did COc1cc2ccccc2cc1C(=O)Nc1ccc(Br)cn1 do in these assays?
Wnt act: 7.6; MITF act: 62.5; FXN GAA850 act: 3.8; esBAF inh: 86.1*; esBAF Ring1 qPCR: 0.992; esBAF Fgf4 qPCR: 0.911; esBAF Bmi1 qPCR: 1.45; A549 tox SP: 2.2; HepG2 cytotox SP: 2.9; HEK293 tox SP: 0.4

How did C[C@H](CO)N1C[C@H](C)[C@H](CN(C)C)Oc2cc(C#Cc3ccncc3)ccc2S1(=O)=O do in these assays?
esBAF inh: 2.0

Results for Cc1cc2nc(N3CCN(C(=O)c4cccs4)CC3)sc2cc1C ?
Wnt act: 19.1; MITF act: 117.8*; FXN GAA850 act: 4.3; esBAF inh: 62.4*; esBAF Ring1 qPCR: 1.12; esBAF Fgf4 qPCR: inconclusive; esBAF Bmi1 qPCR: 1.36; A549 tox SP: -7.9; HepG2 cytotox SP: 24.5; HEK293 tox SP: -10.5

How did Cn1c(/C=C/c2ccc(Br)cc2)nc2ccccc2c1=O do in these assays?
Wnt act: 16.7; MITF act: 79.1; FXN GAA850 act: 2.9; esBAF inh: 74.5*; esBAF Ring1 qPCR: 1.28; esBAF Fgf4 qPCR: inconclusive; esBAF Bmi1 qPCR: 1.58; A549 tox SP: 6.4; HepG2 cytotox SP: 5.8; HEK293 tox SP: 9.2
